The structures appear in SMILES notation. Results filed as inconclusive are left out. Values without a mark were called inactive. The source made the active and inactive calls. The call rests on the fitted dose curve; in most records, active means well fitted cell-killing curve with a large enough effect; inconclusive means small, poorly fitted or top-dose-only effect; inactive means no such curve, though single readings can be large or run the other way.
Potency means the concentration at half of the fitted maximal effect.

The assay in a line: Quantitative High-Throughput drug screen in 47 multiple myeloma cell lines against the NCATS MIPE library collection: JIM3_ECACC cell viability assay (AID 1918963; further: nearly all actives have a fitted effect of over 35% in size). The conditions noted are these: JIM3 myeloma viability, CellTiter-Glo ATP, 48 h; series mostly up to 45.8 µM; viability, percent of control: at the top concentration. From the text:
PI: Beverly A. Mock Ph.D.
Laboratory of Cancer Biology and Genetics,
Center for Cancer Research, National Cancer Institute,
National Institute of Health, Bethesda, Maryland
Drug resistance and disease progression are common in multiple myeloma (MM) patients, underscoring the need for new therapeutic combinations. […] We hypothesized that effective combinations would reduce MYC expression and enhance p16 activity. […] These preclinical data identify potentially useful drug combinations for evaluation in drug-resistant MM and reveal potential mechanisms of combined drug sensitivity.
Described herein is the primary MIPE qHTS used to cherrypick compounds. Validated compounds were then further tested for potential synergistic activiy.
[1] Peat TJ, Gaikwad SM, Dubois W, Gyabaah-Kessie N, Zhang S, Gorjifard S, Phyo Z, Andres M, Hughitt VK, Simpson RM, Miller MA, Girvin AT, Taylor A, Williams D, D'Antonio N, Zhang Y, Rajagopalan A, Flietner E, Wilson K, Zhang X, Shinn P, Klumpp-Thomas C, McKnight C, Itkin Z, Chen L, Kazandijian D, Zhang J, Michalowski AM, Simmons JK, Keats J, Thomas CJ, Mock BA. Drug combinations identified by high-throughput screening promote cell cycle transition and upregulate Smad pathways in myeloma. Cancer Lett. 2023 Aug 1;568:216284. doi: 10.1016/j.canlet.2023.216284. Epub 2023 Jun 24. PMID: 37356470; PMCID: PMC10408729.
SEQUENCE No. (e.g., 1, 2, 3, etc.); […] (e.g., Cells, Incubation, Reagent, etc.); VALUE and DESCRIPTION.
1; Cells; 5 uL; white, solid bottom 1536-well Greiner assay plate.
2; Compounds; 23 nL; Kalypsis pin tool (Wako USA) equipped with a 1536-well pin head to transfer to the assay plates.
3; Incubation; 48 hours; 37C incubation.
4; Reagent;5uL; CellTiter Glo (Promega).
5; Detector; 425V; Luminescence; Viewlux PerkinElmer.
NOTES (numbers refer to Sequence numbers above)
1. The cell-based screening methods employed in this study were like those previously published. Briefly, the corresponding myeloma cell lines were screened in 1,536-well plates with 500 cells, 5-uL per well for inhibition of cell viability (assessed by measuring ATP levels with CellTiterGlo).
2. NCATS MIPE 4.0 library of approved and investigational drugs were added using the Kalypsis pin tool. Wells treated with DMSO only for 100% viability and media only wells for 0% viability were used as controls.
3. The assay plates were covered and incubated for 48 hours in a 37C, 5% CO2 incubator with controlled humidity.
4. After 48 hours, CellTilter-GloTM luminescent substrate mix (Promega) reagent was added to the assay plate and plates we incubated for 5 min at room temperature.
5. Signal was measured as median relative luminescence units on a ViewLux (PerkinElmer) multiplate reader.
[1] Heske CM, Davis MI, Baumgart JT, Wilson K, Gormally MV, Chen L, Zhang X, Ceribelli M, Duveau DY, Guha R, Ferrer M, Arnaldez FI, Ji J, Tran HL, Zhang Y, Mendoza A, Helman LJ, Thomas CJ. Matrix Screen Identifies Synergistic Combination of PARP Inhibitors and Nicotinamide Phosphoribosyltransferase (NAMPT) Inhibitors in Ewing Sarcoma. Clin Cancer Res. 2017 Dec 1;23(23):7301-7311. doi: 10.1158/1078-0432.CCR-17-1121. Epub 2017 Sep 12. PMID: 28899971; PMCID: PMC6636827.
For orientation: Cellular ATP, detected with luciferase, serves as a proxy for viable cell number.
Consider `COc1nc(C)nc(Cl)c1NC1=NCCN1`, for which the “viability, percent of control” value is 105%.

Consider `CCOC(=O)c1ncn2c1CN(C)C(=O)c1cc(F)ccc1-2`, for which the “viability, percent of control” value was 110%.

Take `O=C(Nc1ccc([N+](=O)[O-])cc1Cl)c1cc(Cl)ccc1O`: the Potency was 0.59 µM (active).

Consider `NC(=O)NO`, for which the Potency is 0.187 µM (active).

Turning to `O=c1c(-c2ccc(O)cc2)coc2cc(O)cc(O)c12`, the “viability, percent of control” value is 77.1%.

`Clc1ccc(C(c2ccccc2Cl)C(Cl)Cl)cc1` (stereo not given): the Potency is 20.9 µM (active).

In the case of `O=C1N(c2ccccc2)c2ccccc2C1(Cc1ccncc1)Cc1ccncc1`, the “viability, percent of control” value is 116%.

For `CN(C)C(=O)C(CCN1CCC(O)(c2ccc(Cl)cc2)CC1)(c1ccccc1)c1ccccc1`, the Potency was 20.9 µM (active).

For the compound `CN1CCN2c3ccccc3Cc3ccccc3C2C1` (stereo not given), the Potency was 20.9 µM (active).

In the case of `Nc1ccn([C@H]2CC[C@@H](CO)O2)c(=O)n1`, the Potency was 26.4 µM (active).

Take `CCc1cccc2c3c([nH]c12)C(CC)(CC(=O)O)OCC3` (stereo not given): the “viability, percent of control” value was 111%.

As for `CNCCCC12CCC(c3ccccc31)c1ccccc12`, the Potency is 20.9 µM (active).

Consider `NCCCCCC(=O)O`, for which the “viability, percent of control” value is 111%.

Take `Cc1ccc(C(=O)Nc2ccc(S(=O)(=O)O)c3cc(S(=O)(=O)O)cc(S(=O)(=O)O)c23)cc1NC(=O)c1cccc(NC(=O)Nc2cccc(C(=O)Nc3cc(C(=O)Nc4ccc(S(=O)(=O)O)c5cc(S(=O)(=O)O)cc(S(=O)(=O)O)c45)ccc3C)c2)c1`: the Potency is 16.6 µM (active).

Regarding `O=C1c2c(O)ccc(O)c2C(=O)c2c(NCCNCCO)ccc(NCCNCCO)c21`, the Potency was 1.87 µM (active).

As to `Cc1cnc(C(=O)NCCc2ccc(S(=O)(=O)NC(=O)NC3CCCCC3)cc2)cn1`, the Potency was 18.7 µM (active).

Regarding `CCC1(c2ccccc2)C(=O)NCNC1=O`, the Potency was 4.69 µM (active).

Turning to `Cn1c(=O)c2[nH]cnc2n(C)c1=O`, the “viability, percent of control” value was 114%.

Regarding `Clc1ccc2c(c1)C(N1CCNCC1)=Nc1ccccc1O2`, the Potency is 26.4 µM (active).

As for `CS(=O)(=O)CCNCc1ccc(-c2ccc3ncnc(Nc4ccc(OCc5cccc(F)c5)c(Cl)c4)c3c2)o1`, the Potency was 1.18 µM (active).

Turning to `CC(C)Cc1ccc(C(C)C(=O)O)cc1` (stereo not given), the “viability, percent of control” value was 100% [at 23.2 µM].

On to `Nc1nc2c(ncn2COC(CO)CO)c(=O)[nH]1`, for which the Potency is 2.64 µM (active).

As to `NC(=O)OCC(COC(N)=O)c1ccccc1`, the “viability, percent of control” value was 103%.

For the compound `O=C(C1CCCCC1)N1CC(=O)N2CCc3ccccc3C2C1` (stereo not given), the “viability, percent of control” value is 141%.

`CC(COc1ccccc1)N(CCCl)Cc1ccccc1` (stereo not given): the “viability, percent of control” value is 118%.

In the case of `COc1cc2nc(N3CCN(C(=O)c4ccco4)CC3)nc(N)c2cc1OC`, the Potency is 9.35 µM (active).

Consider `CC(C)C(=O)Nc1ccc([N+](=O)[O-])c(C(F)(F)F)c1`, for which the Potency is 8.33 µM (active).

Turning to `CN(CCOc1ccc(NS(C)(=O)=O)cc1)CCc1ccc(NS(C)(=O)=O)cc1`, the “viability, percent of control” value was 109%.

For the compound `CCOC(=O)Nc1ccc(NCc2ccc(F)cc2)nc1N`, the “viability, percent of control” value was 97.6%.

On to `Cn1c(=O)c2c(ncn2C)n(C)c1=O`, for which the “viability, percent of control” value was 104%.

On to `OCCN1CCN(CCCN2c3ccccc3Sc3ccc(C(F)(F)F)cc32)CC1`, for which the Potency was 26.4 µM (active).

On to `CCCNCC(O)COc1ccccc1C(=O)CCc1ccccc1` (stereo not given), for which the “viability, percent of control” value is 99.4%.

Consider `O=c1[nH]cc(F)c(=O)[nH]1`, for which the Potency was 20.9 µM (active).

In the case of `CC#C[C@]1(O)CC[C@H]2[C@@H]3CCC4=CC(=O)CCC4=C3[C@@H](c3ccc(N(C)C)cc3)C[C@@]21C`, the Potency is 1.18 µM (active).

With `Clc1ccccc1C(c1ccccc1)(c1ccccc1)n1ccnc1`, the Potency was 18.7 µM (active).

Take `CC(=O)OCC(CCn1cnc2cnc(N)nc21)COC(C)=O`: the “viability, percent of control” value was 129%.

Consider `CC[C@@]1(O)C(=O)OCc2c1cc1n(c2=O)Cc2cc3c(CN(C)C)c(O)ccc3nc2-1`, for which the Potency is 5.26 µM (active).

For the compound `NC12CC3CC(CC(C3)C1)C2`, the “viability, percent of control” value was 104%.

`CCOC(=O)C(C)(C)Oc1ccc(Cl)cc1`: the “viability, percent of control” value was 115%.

`CC1COc2c(N3CCN(C)CC3)c(F)cc3c(=O)c(C(=O)O)cn1c23` (stereo not given): the “viability, percent of control” value was 134%.
